Data published in PubChem BioAssay (EPA / NIEHS).
Results filed as inconclusive are left out. Calls of active or inactive are those of the source. How the source made its calls, unless noted: active means hit-call score of the fitted dose curve at least 0.9, where 1 is the maximum; inactive means score below 0.9.

Key:
[1] = BSK_3C_TissueFactor: BioMAP Diversity Plus: 3C Assay for Tissue Factor Biomarker Activity (AID 2282997); conditions: BioMAP 3C HUVEC, tissue factor biomarker readout; actives raise or lower the signal
Summary of the method: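 HUVEC were treated 24 h, then surface tissue factor measured by ELISA and fitted bidirectionally against DMSO. Parallel SRB total-protein staining assessed overt cytotoxicity at the same time point.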

[2] = BSK_3C_uPAR: BioMAP Diversity Plus: 3C Assay for Urokinase-type plasminogen activator receptor (uPAR) Biomarker Activity (AID 2282998); conditions: BioMAP 3C HUVEC, uPAR biomarker ELISA; actives raise or lower the signal
Summary of the method: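 Primary human umbilical vein endothelial cells, 3C system; surface uPAR measured by ELISA 24 h after dosing. Cytotoxicity via SRB total protein in parallel cultures; bidirectional fit against DMSO.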

[3] = BSK_3C_VCAM1: BioMAP Diversity Plus: 3C Assay for Vascular cell adhesion molecule 1 (VCAM1) Biomarker Activity (AID 2282999); conditions: BioMAP 3C HUVEC, VCAM1 ELISA, cytokine-stimulated; actives raise or lower the signal
Summary of the method: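 Endothelial cells from human umbilical vein are treated with test chemical. At 24 h, VCAM-1 is measured by ELISA, and responses in either direction are fitted relative to DMSO.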

[4] = ATG_M_06_TRANS: Attagene TRANS-FACTORIAL HepG2 Assay for M06 Transcription Factor (Internal Marker) (AID 2282983; active means hit-call score of the fitted dose curve at least 0.9, where 1 is the maximum;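 further: reporter transcript level by RT-PCR then capillary electrophoresis fluorescence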); conditions: HepG2 Attagene TRANS M06 internal marker reporter
Summary of the method: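 HepG2 cells transiently transfected with GAL4-UAS multiple reporter units, dosed 24 h. Reporter RNA reverse-transcribed, PCR-amplified, 6-FAM-labeled, HpaI-digested and quantified by capillary electrophoresis; this internal-marker signal fitted upward relative to DMSO.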

[5] = ATG_M_32_TRANS: Attagene TRANS-FACTORIAL HepG2 Assay for M32 Transcription Factor (Internal Marker) (AID 2282984; active means hit-call score of the fitted dose curve at least 0.9, where 1 is the maximum;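 further: transcript level of a background control reporter unit measured by RT-PCR and capillary electrophoresis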); conditions: HepG2 Attagene TRANS M32 internal marker reporter
Summary of the method: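 Using transiently transfected HepG2 cells exposed to test chemicals for 24 h, reporter transcripts are converted to labelled cDNA fragments and quantified by capillary electrophoresis. DMSO defines the activity baseline.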

[6] = target: Nuclear receptor subfamily 4 group A member 2 (Homo sapiens) (UniProt P43354); assay: ATG_NURR1_TRANS: Attagene TRANS-FACTORIAL HepG2 Assay for human Nuclear Receptor Related Protein 1 (NURR1) (AID 2282985; active means hit-call score of the fitted dose curve at least 0.9, where 1 is the maximum); conditions: HepG2 Attagene TRANS reporter, mRNA readout
Summary of the method: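 Cells: HepG2, transiently transfected. Exposure: 24 h. Detection: fluorescence of labelled RT-PCR products separated by capillary electrophoresis; upward fit versus DMSO.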

[7] = target: Transcriptional activator Myb (Homo sapiens) (UniProt P10242); assay: ATG_Myb_CIS: Attagene CIS-FACTORIAL HepG2 Assay for human Myeloblastosis (Myb) Proto-Oncogene Transcription Factor (AID 2282986); conditions: HepG2 Attagene CIS-FACTORIAL Myb reporter transcription; actives raise or lower the signal
Summary of the method: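 Steps: transfect HepG2 with cis-regulated reporter units; dose with chemical for 24 h; isolate RNA, reverse-transcribe, PCR-amplify and FAM-label reporter sequences; digest with HpaI; resolve by capillary electrophoresis. Activity fitted in both directions relative to DMSO.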

[8] = target: Nuclear respiratory factor 1 (Homo sapiens) (UniProt Q16656); assay: ATG_NRF1_CIS: Attagene CIS-FACTORIAL HepG2 Assay for human Nuclear Respiratory Factor 1 (NRF1) Orphan Gene (AID 2282987); conditions: HepG2 NRF1 cis-element reporter, Attagene multiplex; actives raise or lower the signal
Summary of the method: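 Fluorescence intensity of labelled reporter cDNA fragments, resolved by capillary electrophoresis, served as readout for NRF1 cis-element activity. Transiently transfected HepG2 cells were dosed for 24 hours; activity in either direction was fitted against DMSO negative control.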

[9] = ATG_NFI_CIS: Attagene CIS-FACTORIAL HepG2 Assay for human Nuclear Factor I (NFI) (AID 2282989); conditions: HepG2 cis-regulatory reporter, NFI response element transcription; actives raise or lower the signal
Summary of the method: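 Endogenous TF activity in HepG2 cells transiently transfected with cis-element-driven multiplexed reporter units, read 24 h after dosing. Reporter mRNA quantified by RT-PCR, 6-FAM labelling, HpaI digestion and capillary electrophoresis; bidirectional fit versus DMSO.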

[10] = target: Myc proto-oncogene protein (Homo sapiens) (UniProt P01106); assay: ATG_Myc_CIS: Attagene CIS-FACTORIAL HepG2 Assay for human Myelocytomatosis (Myc) Proto-Oncogene Transcription Factor (AID 2282990); conditions: HepG2, Attagene cis-reporter transcription factor activity; actives raise or lower the signal
Summary of the method: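 HepG2, transient MRTU transfection (cis promoters, endogenous TFs); 24 h dosing; TriZol RNA → oligo(dT) RT → PCR → 6-FAM primer extension → HpaI cut → CE. Bidirectional fit vs DMSO.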

[11] = ATG_NRF2_ARE_CIS: Attagene CIS-FACTORIAL HepG2 Assay for human Nuclear Factor Erythroid 2 Related Factor 2 (NFR2) response to Antioxidant Response Elements (ARE) (AID 2282992); conditions: HepG2 Attagene ARE/NRF2 reporter, transcription factor activity; actives raise or lower the signal
Summary of the method: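 HepG2 cells transiently transfected with multiplexed cis-regulated reporter transcription units measure endogenous transcription factor activity. Reporter mRNA at 24 h is quantified by RT-PCR, fluorescent labelling and capillary electrophoresis, with bidirectional fitting relative to DMSO.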

[12] = target: Cellular tumor antigen p53 (Homo sapiens) (UniProt P04637); assay: ATG_p53_CIS: Attagene CIS-FACTORIAL HepG2 Assay for human p53 Transcription Factor (AID 2282994); conditions: HepG2 p53 cis-element reporter, Attagene mRNA; actives raise or lower the signal
Summary of the method: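 HepG2 cells transiently transfected with multiplexed cis-regulated reporter transcription units read endogenous TF activity. After 24 h compound exposure, reporter mRNA was quantified by RT-PCR, fluorescent labelling, HpaI digestion and capillary electrophoresis; bidirectional fits versus DMSO baseline.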

[13] = target: Hepatocyte nuclear factor 4-alpha (Homo sapiens) (UniProt P41235); assay: ATG_HNF4a_TRANS: Attagene TRANS-FACTORIAL HepG2 Assay for human Hepatocyte Nuclear Factor 4 alpha (HNF4a) (AID 2282982; active means hit-call score of the fitted dose curve at least 0.9, where 1 is the maximum); conditions: HepG2 HNF4a transactivation reporter, mRNA readout
Summary of the method: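 Transfected HepG2 reporter cells are dosed for 24 h; reporter RNA is reverse-transcribed, amplified, fluorescently labelled and HpaI-digested before CE sizing. Positive-direction fit against DMSO.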

[14] = ATG_Oct_MLP_CIS: Attagene CIS-FACTORIAL HepG2 Assay for human Octamer-Binding Transcription Factor (Oct) (AID 2282993); conditions: HepG2 Attagene cis-factorial Oct reporter, mRNA; actives raise or lower the signal
Summary of the method: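 HepG2 cells transiently transfected with cis-element-driven reporter transcription units (endogenous TF activity); 24 h compound exposure. Reporter mRNA quantified by RT-PCR, 6-FAM labelling, HpaI digestion and capillary electrophoresis; bidirectional fit versus DMSO baseline.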

[15] = ATG_NF_kB_CIS: Attagene CIS-FACTORIAL HepG2 Assay for human Nuclear Factor Kappa B (NF-kB) (AID 2282991); conditions: HepG2 Attagene cis-factorial NF-kB reporter mRNA; actives raise or lower the signal
Summary of the method: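 Endogenous transcription factor activity in HepG2 was captured via cis-regulated reporter constructs; after 24 h dosing, reporter mRNA was reverse-transcribed, amplified, fluorescently labelled and sized by capillary electrophoresis, with activity fitted bidirectionally relative to DMSO.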

Measured: outcome

Hepatocyte nuclear factor 4-alpha (Homo sapiens), sequence (P41235 whole entry, looked up): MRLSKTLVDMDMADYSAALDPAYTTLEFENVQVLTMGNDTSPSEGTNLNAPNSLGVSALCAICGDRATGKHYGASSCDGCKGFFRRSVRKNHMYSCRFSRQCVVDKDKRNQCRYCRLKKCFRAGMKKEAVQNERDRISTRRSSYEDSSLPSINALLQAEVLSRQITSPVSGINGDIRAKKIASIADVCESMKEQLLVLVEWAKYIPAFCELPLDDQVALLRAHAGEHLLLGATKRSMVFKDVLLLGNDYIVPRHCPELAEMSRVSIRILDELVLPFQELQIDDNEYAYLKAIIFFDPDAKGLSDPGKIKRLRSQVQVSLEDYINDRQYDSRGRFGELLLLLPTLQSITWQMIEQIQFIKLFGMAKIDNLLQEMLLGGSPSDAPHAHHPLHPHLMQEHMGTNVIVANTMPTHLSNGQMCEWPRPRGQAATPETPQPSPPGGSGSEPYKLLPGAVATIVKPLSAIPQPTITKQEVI
Myc proto-oncogene protein (Homo sapiens), sequence (P01106 whole entry, looked up): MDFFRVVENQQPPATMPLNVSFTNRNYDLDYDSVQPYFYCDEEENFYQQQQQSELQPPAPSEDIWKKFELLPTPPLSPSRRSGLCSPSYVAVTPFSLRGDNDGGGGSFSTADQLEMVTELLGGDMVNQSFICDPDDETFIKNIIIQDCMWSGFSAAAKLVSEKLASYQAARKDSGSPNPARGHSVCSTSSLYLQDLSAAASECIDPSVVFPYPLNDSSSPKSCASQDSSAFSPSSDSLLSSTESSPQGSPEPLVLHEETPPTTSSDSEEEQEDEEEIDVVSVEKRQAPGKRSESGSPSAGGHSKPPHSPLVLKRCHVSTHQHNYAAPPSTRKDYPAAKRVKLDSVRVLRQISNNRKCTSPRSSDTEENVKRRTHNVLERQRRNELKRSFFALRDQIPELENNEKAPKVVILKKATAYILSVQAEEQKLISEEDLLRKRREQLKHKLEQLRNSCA
Cellular tumor antigen p53 (Homo sapiens), sequence (P04637 whole entry, looked up): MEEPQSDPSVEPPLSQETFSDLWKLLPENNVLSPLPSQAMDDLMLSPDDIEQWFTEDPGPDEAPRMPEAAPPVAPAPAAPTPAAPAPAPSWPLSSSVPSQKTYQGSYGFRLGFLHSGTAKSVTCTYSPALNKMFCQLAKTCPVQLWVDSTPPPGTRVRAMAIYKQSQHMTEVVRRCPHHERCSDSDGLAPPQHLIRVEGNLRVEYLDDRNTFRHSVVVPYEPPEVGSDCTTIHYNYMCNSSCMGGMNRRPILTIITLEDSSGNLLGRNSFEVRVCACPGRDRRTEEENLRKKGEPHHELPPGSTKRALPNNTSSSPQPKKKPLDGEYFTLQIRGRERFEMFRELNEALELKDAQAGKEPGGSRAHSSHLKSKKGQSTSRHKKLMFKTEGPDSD
Nuclear respiratory factor 1 (Homo sapiens), sequence (Q16656 whole entry, looked up, the tested form may be a part): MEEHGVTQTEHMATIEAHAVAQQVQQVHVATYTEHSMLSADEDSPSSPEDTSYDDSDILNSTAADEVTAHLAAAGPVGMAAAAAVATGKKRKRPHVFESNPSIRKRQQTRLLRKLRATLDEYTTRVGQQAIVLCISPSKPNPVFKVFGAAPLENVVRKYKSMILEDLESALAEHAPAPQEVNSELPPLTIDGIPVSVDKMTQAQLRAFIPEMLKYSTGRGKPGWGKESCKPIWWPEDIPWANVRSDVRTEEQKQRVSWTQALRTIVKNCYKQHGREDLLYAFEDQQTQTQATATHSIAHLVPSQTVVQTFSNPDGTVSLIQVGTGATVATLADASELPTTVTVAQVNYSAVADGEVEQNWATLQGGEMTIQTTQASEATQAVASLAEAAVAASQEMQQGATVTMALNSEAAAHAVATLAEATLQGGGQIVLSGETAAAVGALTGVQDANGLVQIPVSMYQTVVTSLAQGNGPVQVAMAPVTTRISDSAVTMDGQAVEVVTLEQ
Transcriptional activator Myb (Homo sapiens), sequence (P10242 whole entry, looked up): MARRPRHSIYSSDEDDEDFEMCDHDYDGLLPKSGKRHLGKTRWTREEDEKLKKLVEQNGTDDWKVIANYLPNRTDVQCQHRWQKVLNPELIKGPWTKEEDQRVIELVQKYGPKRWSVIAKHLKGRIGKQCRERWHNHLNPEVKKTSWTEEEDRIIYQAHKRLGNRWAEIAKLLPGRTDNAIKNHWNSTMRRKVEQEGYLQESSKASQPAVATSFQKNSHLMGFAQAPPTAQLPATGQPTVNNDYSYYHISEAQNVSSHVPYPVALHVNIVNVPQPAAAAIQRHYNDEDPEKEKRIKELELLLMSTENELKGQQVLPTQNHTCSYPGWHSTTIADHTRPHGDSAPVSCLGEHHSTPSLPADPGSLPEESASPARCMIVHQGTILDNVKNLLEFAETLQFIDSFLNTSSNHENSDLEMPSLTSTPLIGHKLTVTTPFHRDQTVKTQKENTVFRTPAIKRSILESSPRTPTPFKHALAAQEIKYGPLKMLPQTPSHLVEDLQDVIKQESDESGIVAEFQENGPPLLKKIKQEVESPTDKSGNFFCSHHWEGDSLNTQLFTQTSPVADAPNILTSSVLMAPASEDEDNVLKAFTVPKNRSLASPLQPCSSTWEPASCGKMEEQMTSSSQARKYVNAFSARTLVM
Nuclear receptor subfamily 4 group A member 2 (Homo sapiens), sequence (P43354 whole entry, looked up): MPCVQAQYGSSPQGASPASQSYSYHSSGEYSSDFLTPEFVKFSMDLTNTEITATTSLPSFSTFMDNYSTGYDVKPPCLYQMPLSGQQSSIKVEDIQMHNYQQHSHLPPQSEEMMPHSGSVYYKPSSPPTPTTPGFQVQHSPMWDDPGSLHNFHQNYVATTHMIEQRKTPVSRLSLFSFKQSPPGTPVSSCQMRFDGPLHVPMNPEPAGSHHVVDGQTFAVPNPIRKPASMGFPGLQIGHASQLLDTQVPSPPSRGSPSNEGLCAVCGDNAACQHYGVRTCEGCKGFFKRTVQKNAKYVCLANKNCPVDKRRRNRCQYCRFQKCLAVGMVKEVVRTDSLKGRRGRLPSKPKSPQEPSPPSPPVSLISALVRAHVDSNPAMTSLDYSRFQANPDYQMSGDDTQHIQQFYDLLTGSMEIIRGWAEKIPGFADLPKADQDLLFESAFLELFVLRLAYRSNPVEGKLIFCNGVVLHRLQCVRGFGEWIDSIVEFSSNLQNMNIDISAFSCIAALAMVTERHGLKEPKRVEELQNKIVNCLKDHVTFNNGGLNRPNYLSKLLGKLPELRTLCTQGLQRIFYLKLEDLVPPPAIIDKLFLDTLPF

O=S(=O)(O)C(F)(F)C(F)(F)OC(F)(F)C(F)(F)F
inactive: [1] | [2] | [3]

CCCCCCCOC(C)=O
not listed: [1] | [2] | [3] | [13] | [14] | [15]
inactive: all other assays above

CCCCCCCCCOS(=O)(=O)O
not listed: [1] | [2] | [3] | [5] | [6] | [15]
inactive: all other assays above

C=C(C)C(=O)OCCC(F)(F)C(F)(F)C(F)(F)C(F)(F)C(F)(F)C(F)(F)C(F)(F)C(F)(F)F
inactive: [1] | [2] | [3]

CCCc1ccc(N)cc1
inactive: [7] | [8] | [9] | [10] | [15] | [11] | [14] | [12]

OC[C@@H](O)[C@H](O)[C@@H](O)[C@@H](O)CO
not listed: [1] | [2] | [3] | [4] | [6] | [14]
inactive: all other assays above

CCCCN(CCO)CCO
not listed: [5] | [6]
inactive: all other assays above
